# Mtb FBA inh = inhibitors of M. tuberculosis fructose-bisphosphate aldolase; AID 588726; purified M. tuberculosis FBA, fluorescence read-out; 360,000 compounds, 2.3% hits; inhibition, % at 1 µM; in the data active = inhibition above about 27%;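 note: 0% = vehicle and 100% = reference inhibitor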
# Target sequence (P9WQA3 whole entry, looked up): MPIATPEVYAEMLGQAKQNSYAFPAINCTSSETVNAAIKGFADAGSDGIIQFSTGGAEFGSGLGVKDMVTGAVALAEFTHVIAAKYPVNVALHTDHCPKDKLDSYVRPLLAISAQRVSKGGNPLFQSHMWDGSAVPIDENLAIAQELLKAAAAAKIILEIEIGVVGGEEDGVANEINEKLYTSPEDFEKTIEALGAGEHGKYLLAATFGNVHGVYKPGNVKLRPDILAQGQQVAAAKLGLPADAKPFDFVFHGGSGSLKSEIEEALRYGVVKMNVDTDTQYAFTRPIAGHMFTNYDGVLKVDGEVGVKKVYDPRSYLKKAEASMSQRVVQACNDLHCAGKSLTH
# PrPC surface inh = reduces human prion protein on the cell surface; 370,000 compounds, 0.43% hits; inhibition, % at 13.8 µM; cell surface PrPC, TR-FRET read-out; P04156; AID 720596; in the data active = inhibition above about 24%; note: 0% = median of the test wells and 100% = reference compound wells
# GDH-TPI inh = GDH-TPI coupled enzyme inhibition counter-screen. GDH-TPI coupled enzyme counterscreen, NADH absorbance. inhibition, % at 4.8 µM. 360,000 compounds, 1.2% hits. AID 588335; in the data active = inhibition above about 30%;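 note: 0% = DMSO wells and 100% = wells lacking the enzyme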
# PfHsp40 yeast = rescue of PfHsp40-mediated yeast toxicity | 340,000 compounds, 0.68% hits | S. cerevisiae expressing PfHsp40, growth rescue, ATP luminescence | growth rescue, % at 12.5 µM | AID 504582; in the data active = growth rescue above about 28%, passing the limit was not always enough;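 note: yeast W303a lacking pdr1 and pdr3 grown in galactose medium; growth measured after three days at 30 °C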
# PrP 5UTR inh = inhibition of PrP 5' UTR reporter expression; cell-based PrP 5' UTR mRNA reporter, plate reader; inhibition, % (test concentration not listed); 340,000 compounds, 0.35% hits; AID 488862; in the data active = inhibition above about 52%; note: 0 = median of the neutral control wells
# BJeLR viability = kills HRASV12-expressing BJeLR cells; BJeLR (HRASV12) viability, CellTiter-Glo ATP luminescence, 48 h; inhibition, % (no concentration beside the values); 300,000 compounds, 0.17% hits; AID 1554; in the data active = inhibition above about 50%
# * marks the source's active call; other numbers are inactive results; / = not tested or not shown; + = active, no number. Compounds with a hit are over-represented: about 4.5% of the library has one in this group of screens.
SMILES,Mtb FBA inh,PrPC surface inh,GDH-TPI inh,PfHsp40 yeast,PrP 5UTR inh,BJeLR viability
COC(=O)[C@H](C(C)C)N1CCc2nnn(CC3CCCCC3)c2-c2ccccc2S1(=O)=O,/,-8,/,/,/,/
COc1cccc(NC(=O)c2cnn(-c3ccccc3)c2C)c1,0,3,9,1,-24,15
Cc1cc2oc(C(=O)NCc3ccccc3)cc(=O)c2cc1C,5,-6,15,/,-4,1
CC(C)(C)n1nc(-c2ccc(F)cc2)c2c(N)ncnc21,5,3,5,454*,16,6
C=CCN1C(=O)[C@H](CC(=O)NCc2ccc(OC)c(OC)c2)[C@@]2(C(=O)OCC)CCCC=C12,/,-5,/,/,/,/
O=c1c2ccc(F)cc2nc2sc(Nc3ccc4c(c3)CCC4)nn12,/,-8,/,/,/,/
Cc1ccc(-c2nc(N)c3c(-c4ccc(C)cc4)nn(C(C)(C)C)c3n2)cc1,0,-2,12,-1,-3,-15
O=C(CSc1nnc(NC(=O)c2c(F)cccc2F)s1)Nc1ccccc1F,-1,-1,8,-1,-20,-5
COc1ccccc1/C=C/C=N/n1c(-c2n[nH]c3c2CCC3)n[nH]c1=S,6,6,33*,/,/,-6
Cc1ccc(C(=O)/C=C/N(C)C)cn1,-2,-4,31*,1,-23,0
CNc1cncc(-c2cccc(OC)c2F)n1,+,-2,5,/,/,/
CC(CCc1ccccc1)NC(=O)CNC(=O)N1CC(=O)Nc2ccccc21 (stereo unspecified),3,-3,-2,0,-8,-2
O=C(NC1CCCCN(Cc2ccc(Cl)cc2)C1=O)c1ccc(F)c(F)c1 (stereo unspecified),/,5,/,/,/,/
Cc1c(C(=O)/C=C/N(C)C)nnn1-c1ccc(Cl)cc1C#N,-4,4,46*,-1,-24,-2
O=c1[nH]c(NCCCO)nc2c1C1(CCCC1)Cc1ccccc1-2,184*,7,4,-1,-10,20
COc1ccc(-c2c(-c3cccc(C)c3)oc3ccc(-c4ccc5c(c4)OCO5)cc23)cn1,3,1,5,-2,-1,5
COc1cc(C2/C(=C(\O)c3ccc4c(c3)OCCO4)C(=O)C(=O)N2Cc2ccco2)cc(OC)c1OC (stereo unspecified),0,-10,32*,-1,3,/
Cc1ccccc1N=C/C=C1\N(C)c2ccccc2C1(C)C,2,12,35*,-1,-20,-18
COc1ccc(/C=N/Nc2nc(C(=O)O)cs2)cc1,0,7,34*,1,-45,0
CCOc1ccc(S(=O)(=O)n2cc(F)c(=O)[nH]c2=O)cc1,4,6,1,144*,-18,0
CCOC(=O)[C@]12CCCCC/C=C\1N(Cc1ccc(OC)cc1)C(=O)[C@H]2CC(=O)N1CCCCC1,/,7,/,/,/,/
O=C(Nc1ccc(Br)cc1)O[C@@H]1CC[C@@]23CCCN2C(=O)CCC[C@H]3C1,/,7,/,/,/,/
C=CCN(C(=O)[C@@H](C)[C@@H](O)c1ccc2ccccc2c1)c1ccccc1,/,-3,/,/,/,/
CC(C)CCNC(=O)C1(C)CCN1Cc1ccc(-c2ccccn2)cc1 (stereo unspecified),3,2,12,/,/,/
CC1(C)Cc2c(c(N3CCOCC3)nc3sc(C(N)=O)c(N)c23)CO1,19,0,32*,10,-11,-5
SMILES,Mtb FBA inh,PrPC surface inh,GDH-TPI inh,PfHsp40 yeast,PrP 5UTR inh,BJeLR viability
Cc1cc(C)c([N+](=O)[O-])cc1-c1ccc(/C=N/c2c(-c3ccco3)nc3ccccn23)o1,1,-12,33*,0,-17,6
COC(=O)c1c(-c2ccc(S(C)(=O)=O)cc2)sc2cc(OC)ccc12,190*,-17,13,4,-53,/
COc1ccc(CCNc2oc(-c3cccc4ccccc34)nc2P(=O)(OC)OC)cc1OC,188*,2,16,-2,-4,2
O=C(/C=C/c1ccccc1Cl)c1ccccc(=O)c1O,-2,-8,12,64*,-18,26
Cc1ccc(NP(=O)(Oc2ccccc2F)Oc2ccccc2F)cc1,-6,5,-5,19,/,9
CCc1nc(N)nc(N)c1-c1ccc(Cl)c(N=[N+]=[N-])c1,0,-4,8,1,-10,/
CCOc1cc(C2NN=C(c3ccc(C)cc3)S2)ccc1O (stereo unspecified),4,-8,34*,1,-117,/
COc1cc(C(C#N)N2CCC(c3ccccc3)=N2)ccc1O (stereo unspecified),1,-6,36*,0,-31,-16
COc1ccc(-c2csc(Nc3ccccc3)n2)cc1,-1,0,-4,57*,-6,3
C=CCn1c(CC(C)(C)C)nc2ccccc21,-1,3,-5,-1,-12,-4
CC1CCC(CC(=O)O)(C(=O)O)CC1 (stereo unspecified),-1,-6,5,-3,-27,/
CN(CCc1ccccn1)C(=O)c1cc2ccccn2n1,/,-2,/,/,/,/
CC(C)Nc1nnc(SC(C)C(=O)Nc2ccc(Cl)cn2)s1 (stereo unspecified),2,1,-7,-1,-43,8
CCCC(=O)Nc1ccc2oc(-c3ccncc3)nc2c1,17,-5,19,1,-6,-2
O=C(Nc1cccnc1Cl)c1cc2c(s1)-c1ccccc1OC2,153*,7,7,1,-30,6
CCCCn1c(O)c(/C=C/C=C/C=Nc2ccccc2)sc1=S,0,5,0,42*,-16,39
C#CCSc1nnc(-c2ccc([N+](=O)[O-])cc2)o1,0,-44,12,-1,-61,-3
O=C(/C=C/c1cccc([N+](=O)[O-])c1)NC1CC2CCC1C2 (stereo unspecified),0,-18,0,51*,-19,4
Cn1c(SCC(=O)Nc2ccc(C(=O)O)cc2)nnc1-c1ccccn1,/,-5,/,/,/,/
Cc1nc2sc(C(=O)NC3CC3)c(N)c2c(C)c1Cl,/,-6,/,/,/,/
O=C(CCc1ccccc1)N[C@H]1[C@H](OC(=O)c2cnccn2)CCC[C@@]12C(=O)N(Cc1ccccc1)c1ccccc12,/,8,/,/,/,/
CCOC(=O)C(C)Sc1nnc2c3ccccc3n(C)c2n1 (stereo unspecified),0,9,32*,-1,-24,-5
O=C1CCC[C@H]2Cc3nc4cc5c(cc4cc3C[C@]23CCCN13)OCO5,/,10,/,/,/,/
Cn1c(=O)cc(NCc2ccccc2)[nH]c1=O,0,0,8,-1,-15,-11
COc1cc(/C=C(/C#N)c2nc3ccccc3[nH]2)ccc1OCc1ccc(C(=O)O)o1,5,-10,24,0,/,-8
COCCCn1cc(C(=O)c2cc(OC)ccc2OCC(=O)N2CCCCC2C)cc(C#N)c1=O (stereo unspecified),-1,3,10,-1,-32,16
COc1ccc(/C=N/S(=O)(=O)c2ccc(C)cc2)cc1,3,3,5,-2,-9,12
O=C(NC1CCCCC1)N(CCO)Cc1cc2cc3c(cc2[nH]c1=O)OCCO3,23,0,13,0,-10,-7
Cc1csc(Nc2nc(N)c(C(=O)Nc3ccccc3)o2)n1,-1,5,35*,-1,-52,18
OC(c1cccc(CN2CCCCC2)c1)c1ncc(-c2ccccc2Cl)[nH]1 (stereo unspecified),2,-5,3,/,/,/

# Bioassay records deposited in PubChem BioAssay by several laboratories.
